Experimental data from PubChem BioAssay (Tox21).
Inconclusive results are not listed. The source made the active and inactive calls. Unless noted, calls follow the shape of the dose curve; as a rule, active = well fitted curve in the direction sought with a large enough effect in the repeat runs; inconclusive = weak or mixed curves; inactive = no such curve, though single readings can be large; an effect the other way counts as inactive or inconclusive.

What was measured:
[1] = qHTS RealTime-Glo MT Cell Viability Assay in HepG2 cells - 32 hour (AID 1224877); also: nearly all actives have a fitted effect of over 55% in size
Method in brief: (§1)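 Luminescence read-out: viable HepG2 cells reduce a prosubstrate to a NanoLuc substrate, giving a signal proportional to live cell number. Reads taken at 0, 8, 16, 24, 32 and 40 h of compound exposure at 37 C.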

[2] = A CellTox Green Cytotoxicity Assay to monitor cytotoxicity in HepG2 cells - 40 hour (AID 1224879); also: nearly all actives have a fitted effect of over 40% in size; also: potency is read from the fitted curve at half-maximal effect
Method in brief: (§2)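 First, HepG2 cells (600/well) mixed with reagent were plated; second, after 5 h at 37 C they received compounds via pintool; third, fluorescence was measured at 0 h through 40 h at 8 h intervals.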

[3] = qHTS RealTime-Glo MT Cell Viability Assay in HEK293 cells - 0 hour (AID 1224880); also: top concentration of the series differs between compounds; nearly all actives have a fitted effect of over 45% in size
Method in brief: (§3)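 600 HEK293 cells per well, dispensed already mixed with RealTime-Glo MT reagents. Compound dosing came 5 h later. The same wells were read for luminescence at 0, 8, 16, 24, 32 and 40 h of exposure at 37 C.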

[4] = A CellTox Green Cytotoxicity Assay to monitor cytotoxicity in HEK293 cells - 8 hour (AID 1224884); also: nearly all actives have a fitted effect of over 35% in size
Method in brief: (§4)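 Dead-cell fluorescence measured kinetically: asymmetric cyanine dye, HEK293, 600 cells/well, 5 h settle, 23 nL cpd/DMSO, 37 C, reads 0–40 h every 8 h.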

[5] = qHTS RealTime-Glo MT Cell Viability Assay in HepG2 cells - 16 hour (AID 1224885); also: nearly all actives have a fitted effect of over 50% in size
Method in brief: as §1

[6] = qHTS RealTime-Glo MT Cell Viability Assay in HEK293 cells - 24 hour (AID 1224886); also: nearly all actives have a fitted effect of over 50% in size; also: potency is read from the fitted curve at half-maximal effect; as to activity change, negative = cytotoxicity: top concentration of the series differs between compounds
Method in brief: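 Nonlytic real-time viability readout: viable cells convert prosubstrate to NanoLuc substrate, giving luminescence proportional to live cell number. HEK293, 600 cells/well, compound added after 5 h, continuous culture at 37 C.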

[7] = qHTS RealTime-Glo MT Cell Viability Assay in HEK293 cells - 8 hour (AID 1224887); also: nearly all actives have a fitted effect of over 50% in size; also: potency is read from the fitted curve at half-maximal effect; as to activity change, negative = cytotoxicity: top concentration of the series differs between compounds
Method in brief: as §3

[8] = A CellTox Green Cytotoxicity Assay to monitor cytotoxicity in HEK293 cells - 16 hour (AID 1224888); also: nearly all actives have a fitted effect of over 35% in size
Method in brief: as §4

[9] = qHTS assay to identify small molecule antagonists of the estrogen receptor alpha (ER-alpha) signaling pathway using the BG1 cell line in the presence of 0.1 nM 17-beta-estradiol - cell viability counter screen (AID 1259241); also: nearly all actives have a fitted effect of over 40% in size
Method in brief: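 Cells were plated and left 24 hr, compounds in DMSO were pinned in, 17beta-estradiol was added to 0.1 nM final, and after 22 hr CellTiter-Fluor reagent was added for 30 min before fluorescence was read.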

[10] = qHTS assay to identify small molecule antagonists of the androgen receptor (AR) signaling pathway using the MDA cell line in the presence of 0.5 nM R1881 - cell viability counter screen (AID 1259242); also: nearly all actives have a fitted effect of over 45% in size
Method in brief: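 qHTS format. MDA-kb2 (MMTV-luc, AR/GR responsive) + cpd + 0.5 nM R1881 final, 16 hr 37C/0% CO2 → CellTiter-Fluor 30 min → fluorescence intensity.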

[11] = molecular target: Androgen receptor (Homo sapiens) (UniProt P10275); test: qHTS assay to identify small molecule antagonists of the androgen receptor (AR) signaling pathway using the MDA cell line in the presence of 0.5 nM R1881 (AID 1259243); also: nearly all actives have a fitted effect of over 50% in size; also: potency is read from the fitted curve at half-maximal effect
Chain of Androgen receptor (Homo sapiens) (P10275 whole entry, looked up): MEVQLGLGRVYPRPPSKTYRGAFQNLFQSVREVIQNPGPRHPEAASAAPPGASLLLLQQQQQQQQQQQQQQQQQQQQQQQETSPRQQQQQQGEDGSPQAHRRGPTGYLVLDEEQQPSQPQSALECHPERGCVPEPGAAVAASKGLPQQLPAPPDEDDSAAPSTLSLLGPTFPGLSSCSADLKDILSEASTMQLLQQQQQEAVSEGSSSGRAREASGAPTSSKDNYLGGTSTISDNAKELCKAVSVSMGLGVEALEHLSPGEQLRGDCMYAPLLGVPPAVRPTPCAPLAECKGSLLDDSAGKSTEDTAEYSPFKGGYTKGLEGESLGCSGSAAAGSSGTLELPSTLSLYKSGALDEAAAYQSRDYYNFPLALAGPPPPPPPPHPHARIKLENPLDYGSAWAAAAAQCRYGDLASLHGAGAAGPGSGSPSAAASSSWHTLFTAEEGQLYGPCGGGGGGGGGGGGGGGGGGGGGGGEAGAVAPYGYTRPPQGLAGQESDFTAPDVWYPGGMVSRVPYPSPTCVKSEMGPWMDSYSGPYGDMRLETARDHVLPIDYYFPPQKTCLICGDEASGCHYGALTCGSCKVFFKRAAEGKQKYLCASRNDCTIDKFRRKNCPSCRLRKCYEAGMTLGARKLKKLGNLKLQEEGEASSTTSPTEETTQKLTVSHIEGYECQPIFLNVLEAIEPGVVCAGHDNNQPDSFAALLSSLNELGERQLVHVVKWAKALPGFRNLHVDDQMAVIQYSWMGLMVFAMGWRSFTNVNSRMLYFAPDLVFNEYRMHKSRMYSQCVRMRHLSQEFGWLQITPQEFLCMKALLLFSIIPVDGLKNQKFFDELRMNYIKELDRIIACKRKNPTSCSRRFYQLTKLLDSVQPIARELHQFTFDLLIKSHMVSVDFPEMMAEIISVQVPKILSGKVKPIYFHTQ
Method in brief: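 Antagonist mode quantitative HTS in MDA-kb2 MMTV-luciferase cells, agonist R1881 at 0.5 nM final, 16 hr exposure at 37C and 0% CO2, luminescent detection.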

[12] = molecular target: Estrogen receptor (Homo sapiens) (UniProt P03372); test: qHTS assay to identify small molecule antagonists of the estrogen receptor alpha (ER-alpha) signaling pathway using the BG1 cell line in the presence of 0.1 nM 17-beta-estradiol (AID 1259244); also: nearly all actives have a fitted effect of over 50% in size
Chain of Estrogen receptor (Homo sapiens) (P03372 whole entry, looked up): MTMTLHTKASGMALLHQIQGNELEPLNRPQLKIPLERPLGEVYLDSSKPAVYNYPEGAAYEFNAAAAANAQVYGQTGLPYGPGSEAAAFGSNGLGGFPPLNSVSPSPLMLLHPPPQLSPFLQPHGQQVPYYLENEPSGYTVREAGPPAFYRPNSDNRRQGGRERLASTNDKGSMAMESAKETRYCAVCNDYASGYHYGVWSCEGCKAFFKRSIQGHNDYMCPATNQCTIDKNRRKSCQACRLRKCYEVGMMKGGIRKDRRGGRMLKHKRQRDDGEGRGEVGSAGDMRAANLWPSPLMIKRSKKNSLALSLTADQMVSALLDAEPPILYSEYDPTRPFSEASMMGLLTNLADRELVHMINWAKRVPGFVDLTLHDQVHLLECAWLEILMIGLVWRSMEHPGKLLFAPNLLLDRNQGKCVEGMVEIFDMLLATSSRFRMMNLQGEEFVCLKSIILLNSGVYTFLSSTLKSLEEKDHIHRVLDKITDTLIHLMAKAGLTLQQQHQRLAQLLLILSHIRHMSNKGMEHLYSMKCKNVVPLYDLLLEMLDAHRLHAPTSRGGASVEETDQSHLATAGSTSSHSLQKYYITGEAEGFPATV
Method in brief: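 Reporter is a stably transfected luciferase under four estrogen responsive elements in VM7Luc4E2 cells expressing native full-length ER-alpha; inhibition of 0.1 nM (final) 17beta-estradiol-driven signal over 22 h is read by luminescence.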

[13] = A CellTox Green Cytotoxicity Assay to monitor cytotoxicity in HepG2 cells - 16 hour (AID 1224876); also: nearly all actives have a fitted effect of over 45% in size
Method in brief: as §2

[14] = A CellTox Green Cytotoxicity Assay to monitor cytotoxicity in HepG2 cells - 24 hour (AID 1224878); also: nearly all actives have a fitted effect of over 45% in size
Method in brief: as §2

[15] = A CellTox Green Cytotoxicity Assay to monitor cytotoxicity in HEK293 cells - 32 hour (AID 1224881); also: nearly all actives have a fitted effect of over 40% in size
Method in brief: as §4

[16] = A CellTox Green Cytotoxicity Assay to monitor cytotoxicity in HepG2 cells - 0 hour (AID 1224882); also: nearly all actives have a fitted effect of over 35% in size
Method in brief: as §2

[17] = A CellTox Green Cytotoxicity Assay to monitor cytotoxicity in HepG2 cells - 32 hour (AID 1224883); also: nearly all actives have a fitted effect of over 50% in size
Method in brief: as §2

[18] = qHTS RealTime-Glo MT Cell Viability Assay in HepG2 cells - 0 hour (AID 1224889); also: nearly all actives have a fitted effect of over 50% in size
Method in brief: as §1

[19] = A CellTox Green Cytotoxicity Assay to monitor cytotoxicity in HepG2 cells - 8 hour (AID 1224890); also: nearly all actives have a fitted effect of over 45% in size; also: potency is read from the fitted curve at half-maximal effect
Method in brief: as §2

[20] = qHTS assay to identify small molecule phospholipidosis (PLD) inducers (AID 1259344; active = well fitted curve in the direction sought with a large enough effect; an effect the other way counts as inactive or inconclusive)
Method in brief: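 After 4 h attachment on collagen I, HepG2 cells were dosed with compound alongside LipidTOX Red, kept 24 h at 37 C, fixed, and imaged for lamellar phospholipid pits.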
% is scaled to controls: 0 for no effect and ±100 for the full control effect.

CCC(=O)Oc1ccc2c(c1)CC[C@@H]1[C@@H]2CC[C@@]2(C)[C@H]1C[C@@H](OC(=O)CC)[C@@H]2OC(=O)CC
inactive: outcome [1] | Potency [2] | Potency [3] | Potency [4] | outcome [5] | Potency [6] | Potency [7] | Potency [8] | outcome [9] | outcome [10] | outcome [12]
active: Potency [11] 8.41 µM

CC(S)C(C)S (centres undefined)
inactive: Potency [13] | Potency [14] | Potency [3] | Potency [15] | Potency [16] | Potency [17] | Potency [4] | outcome [5] | Potency [6] | Potency [7] | Potency [8] | Potency [18] | Potency [19] | outcome [9] | outcome [10] | Potency [11] | outcome [12]

c1ccc(-c2nn[nH]n2)cc1
inactive: Potency [13] | Potency [14] | Potency [2] | Potency [3] | Potency [15] | Potency [16] | Potency [17] | Potency [4] | outcome [5] | Potency [7] | Potency [8] | Potency [18] | Potency [19] | outcome [9] | outcome [10] | outcome [12]

COS(=O)(=O)O
inactive: outcome [1] | Potency [3] | Potency [15] | Potency [16] | Potency [4] | outcome [5] | Potency [6] | Potency [7] | Potency [8] | Potency [18] | Potency [19] | outcome [9] | outcome [10]

C/C=C(\C)C(C)=O
inactive: Potency [13] | Potency [14] | Potency [2] | Potency [15] | Potency [16] | Potency [17] | Potency [4] | outcome [5] | Potency [6] | Potency [8] | Potency [18] | Potency [19] | outcome [9] | outcome [10] | Potency [11] | outcome [12]

COc1c2occc2c(OC)c2c(=O)cc(C)oc12
active: Potency [6] 8.49 µM | Potency [7] 9.52 µM
inactive: Potency [13] | Potency [14] | Potency [3] | Potency [15] | Potency [16] | Potency [17] | Potency [4] | outcome [5] | Potency [8] | Potency [18] | Potency [19] | outcome [9] | outcome [10] | outcome [20]

CC(=O)CCC1=C(C)CCCC1(C)C
inactive: Potency [3] | Potency [15] | Potency [4] | outcome [5] | Potency [6] | Potency [7] | Potency [8] | Potency [19] | outcome [9] | outcome [10] | outcome [12]

Cn1c(=O)c2c(ncn2CCO)n(C)c1=O
inactive: outcome [1] | Potency [3] | Potency [15] | Potency [4] | outcome [5] | Potency [6] | Potency [7] | Potency [8] | outcome [9] | outcome [10] | outcome [20]

CC/C=C\CCOC(=O)c1ccccc1O
active: Potency [2] 21.9 µM
inactive: outcome [1] | Potency [3] | Potency [15] | Potency [16] | outcome [5] | Potency [6] | Potency [7] | Potency [8] | Potency [18] | outcome [9] | outcome [10] | outcome [12]

Nc1nnnn1-c1ccccc1
inactive: outcome [1] | Potency [3] | Potency [16] | Potency [4] | outcome [5] | Potency [6] | Potency [7] | Potency [8] | Potency [18] | outcome [9] | outcome [10] | outcome [12] | outcome [20]

N[C@@H](Cc1ccc(O)cc1)C(=O)O
inactive: cytotoxicity increase [13] -12.3% [at 6.97 µM] | cytotoxicity [14] -12.9% [at 6.97 µM] | activity change, negative = cytotoxicity [3] 4.85% [at 6.97 µM] | cytotoxicity increase [15] 4.36% [at 6.97 µM] | cytotoxicity increase [17] -9.11% [at 6.97 µM] | cytotoxicity increase [4] -1.4% [at 6.97 µM] | activity change, negative = cytotoxic [5] 0.618% [at 6.97 µM] | activity change, negative = cytotoxicity [6] -0.381% [at 6.97 µM] | activity change, negative = cytotoxicity [7] 10.4% [at 6.97 µM] | activity change [8] 0.851% [at 6.97 µM, active compounds read high] | activity change, negative = cytotoxicity [18] -4.17% [at 6.97 µM] | cytotoxicity increase [19] -2.53% [at 6.97 µM] | activity change, negative = cytotoxicity [9] -0.913% [at 8.39 µM] | viability change, negative = cytotoxic [10] 0.626% [at 8.39 µM] | outcome [20]

CC(C)NCC(O)c1ccc2ccccc2c1 (centres undefined)
inactive: Potency [13] | Potency [14] | Potency [2] | Potency [3] | Potency [15] | Potency [4] | outcome [5] | Potency [6] | Potency [8] | Potency [18] | Potency [19] | outcome [9] | outcome [10] | outcome [20]

CCCCCC/C=C/C(=O)OC
active: Potency [19] 49 µM
inactive: outcome [1] | Potency [3] | Potency [4] | outcome [5] | Potency [6] | Potency [7] | Potency [18] | outcome [9] | outcome [10]

CCCC(=O)Nc1ccc(OCC(O)CNC(C)C)c(C(C)=O)c1 (centres undefined)
inactive: Potency [13] | Potency [14] | Potency [2] | Potency [3] | Potency [15] | Potency [17] | Potency [4] | outcome [5] | Potency [6] | Potency [7] | Potency [8] | Potency [18] | Potency [19] | outcome [9] | outcome [10] | outcome [12] | outcome [20]

CC1CCc2c(N3CCC(O)CC3)c(F)cc3c(=O)c(C(=O)O)cn1c23 (centres undefined)
inactive: Potency [13] | Potency [14] | Potency [2] | Potency [3] | Potency [15] | Potency [17] | outcome [5] | Potency [6] | Potency [7] | Potency [8] | Potency [18] | Potency [19] | outcome [9] | outcome [10] | outcome [12] | outcome [20]

Fc1ccccc1
inactive: Potency [13] | Potency [14] | Potency [2] | Potency [3] | Potency [15] | Potency [16] | Potency [4] | outcome [5] | Potency [6] | Potency [8] | Potency [18] | Potency [19] | outcome [9] | outcome [10] | outcome [12]

O=C(O)CONC(=O)c1ccccc1
inactive: Potency [13] | Potency [14] | Potency [2] | Potency [3] | Potency [15] | Potency [17] | Potency [4] | outcome [5] | Potency [6] | Potency [7] | Potency [8] | Potency [18] | Potency [19] | outcome [9] | outcome [10]

CCC(C)C(=O)OCCc1ccccc1 (centres undefined)
inactive: Potency [13] | Potency [14] | Potency [2] | Potency [3] | Potency [17] | Potency [4] | outcome [5] | Potency [7] | Potency [8] | Potency [18] | Potency [19] | outcome [9] | outcome [10] | outcome [12]
